Assay results reported in PubChem BioAssay (NCI).
Compounds without any hit were thinned out: in the full panel of roughly 79,000, 15% have a hit. Active and inactive are the calls of the source. No stated cut-off is given here; in the data, active means growth inhibition above about 70%; inactive means the rest.

Experiments:
[1] = NCI Yeast Anticancer Drug Screen. Data for the rad50 strain (AID 155);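 further: 0% = growth of vehicle-only cultures of the same strain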; conditions: S. cerevisiae rad50 strain growth inhibition, stronger effect = higher value
In short: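 Cells are treated with compound, grown, and their growth is then scored against vehicle-only cultures of the same repair-deficient yeast strain.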

[2] = NCI Yeast Anticancer Drug Screen. Data for the mec2-1 strain (AID 157); conditions: S. cerevisiae mec2-1 strain, stronger effect = higher value
In short: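 Each compound was tested on mec2-1 yeast, a strain altered in DNA damage repair or cell cycle control. Growth inhibition is reported relative to vehicle.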

[3] = NCI Yeast Anticancer Drug Screen. Data for the sgs1 mgt1 strain (AID 161);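 further: 0% = growth of cultures given vehicle only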; conditions: S. cerevisiae sgs1 mgt1 strain, stronger effect = higher value
In short: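 Inhibition of yeast growth, normalised to vehicle-treated controls, is reported for a strain bearing genetic alterations in DNA damage repair.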

[4] = NCI Yeast Anticancer Drug Screen. Data for the cln2 rad14 strain (AID 165);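 further: 0% = growth equal to vehicle treated cultures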; conditions: S. cerevisiae cln2 rad14 strain, stronger effect = higher value
In short: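 Test compounds were added to cln2 rad14 yeast cultures; inhibition of growth was then determined by comparison with vehicle treatment.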

[5] = NCI Yeast Anticancer Drug Screen. Data for the bub3 strain (AID 167); conditions: S. cerevisiae bub3 mutant strain, stronger effect = higher value
In short: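 Part of a panel of yeast mutants defective in DNA damage repair or cell cycle regulation. Each strain is grown with compound, and inhibition is calculated relative to solvent-treated cultures.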

[6] = NCI Yeast Anticancer Drug Screen. Data for the mlh1 rad18 strain (AID 175); conditions: S. cerevisiae mlh1 rad18 strain growth inhibition, stronger effect = higher value
In short: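 Inhibition values reflect reduced growth of mutant yeast versus vehicle-treated controls following compound exposure; the mutations affect DNA damage repair.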

[7] = at 5.0 µM (retest, dose inferred, filed as 0.5)
[8] = at 50.0 µM (retest, dose inferred, filed as 5.0)

Measured: growth inhibition

COc1ccccc1NC(=O)O/N=C(/Cl)C(C)C
inactive: [1]; [7] 1% | [1]; at 50.0 µM -4.65% | [2]; [7] 3% | [2]; at 50.0 µM 52% | [3]; [7] -32% | [3]; at 50.0 µM 37.6% | [4]; [7] 40% | [4]; [8] 28% | [4]; at 50.0 µM 31.9% | [5]; [7] -26% | [6]; [7] -24% | [6]; [8] 41% | [6]; at 50.0 µM 41.1%
active: [1]; [8] 70% | [2]; [8] 70% | [3]; [8] 71% | [5]; [8] 95% | [5]; at 50.0 µM 80.5%

O=C1OC(c2ccccc2)(c2ccc(-c3ccc(O)cc3)cc2)c2ccccc21 (configuration not stated)
active: [1]; [8] 95% | [1]; at 50.0 µM 95.6% | [2]; [8] 97% | [2]; at 50.0 µM 97.6% | [3]; [8] 97% | [3]; at 50.0 µM 96.8% | [4]; [8] 96% | [4]; at 50.0 µM 95.3% | [5]; [8] 96% | [5]; at 50.0 µM 95.8% | [6]; [8] 96% | [6]; at 50.0 µM 96.7%
inactive: [1]; [7] 6% | [2]; [7] 3% | [3]; [7] -1% | [4]; [7] 6% | [5]; [7] 8% | [6]; [7] 7%

O=C1OC(=O)C2C=CC=CC12 (configuration not stated)
inactive: [1]; [7] 2% | [1]; [8] -5% | [1]; at 50.0 µM 50% | [2]; [7] -1% | [2]; [8] -9% | [2]; at 50.0 µM -8.45% | [3]; [7] 2% | [3]; [8] 4% | [3]; at 50.0 µM -7.9% | [4]; [7] -1% | [4]; [8] -6% | [4]; at 50.0 µM -74.8% | [5]; [7] -3% | [5]; [8] 2% | [5]; at 50.0 µM 6.15% | [6]; [7] 14% | [6]; [8] 2% | [6]; at 50.0 µM -12.2%

c1ccc2c(c1)oc1cc3c(cc12)CCCN3
inactive: [1]; [7] 18% | [2]; [7] 19% | [2]; at 50.0 µM 10.3% | [3]; [7] 7% | [4]; [7] 3% | [4]; at 50.0 µM 4.4% | [5]; [7] 19% | [6]; [7] 18% | [6]; at 50.0 µM 43.5%
active: [1]; [8] 97% | [1]; at 50.0 µM 91.7% | [2]; [8] 98% | [3]; [8] 98% | [3]; at 50.0 µM 74.7% | [4]; [8] 97% | [5]; [8] 98% | [5]; at 50.0 µM 77.7% | [6]; [8] 98%

CC1(c2ccccc2)NC(=O)N(CC(=O)N(c2ccccc2)c2ccccc2)C1=O (configuration not stated)
inactive: [1]; [7] 12% | [1]; [8] 28% | [1]; at 50.0 µM 49.4% | [2]; [7] 15% | [2]; [8] 33% | [2]; at 50.0 µM 23.6% | [3]; [7] 9% | [3]; [8] 30% | [3]; at 50.0 µM 33.5% | [4]; [7] 14% | [4]; [8] 55% | [4]; at 50.0 µM 40.5% | [5]; [7] 8% | [5]; [8] 38% | [5]; at 50.0 µM 33.7% | [6]; [7] 12% | [6]; [8] 39% | [6]; at 50.0 µM 52.1%

CCC(C)c1ccc(O)c(C(C)c2ccccc2)c1 (configuration not stated)
active: [1]; [8] 70% | [1]; at 50.0 µM 89.6% | [2]; at 50.0 µM 92.2% | [3]; [8] 97% | [3]; at 50.0 µM 92.9% | [4]; [8] 101% | [4]; at 50.0 µM 90.3% | [5]; [8] 100% | [5]; at 50.0 µM 91% | [6]; at 50.0 µM 90.5%
inactive: [1]; [7] 44% | [2]; [7] 41% | [2]; [8] 68% | [3]; [7] 19% | [4]; [7] 49% | [5]; [7] 15% | [6]; [7] 40% | [6]; [8] 61%

CC12CCC(O)CC1=CCC1C2CCC2(C)/C(=C\C#N)CCC12 (configuration not stated)
active: [2]; [8] 78% | [3]; [8] 90% | [4]; [8] 81% | [5]; [8] 87% | [6]; [8] 97% | [6]; at 50.0 µM 73.9%
inactive: [1]; [7] -6% | [1]; [8] 53% | [1]; at 50.0 µM 69.2% | [2]; [7] 5% | [2]; at 50.0 µM 9.9% | [3]; [7] 11% | [3]; at 50.0 µM 52.3% | [4]; [7] 2% | [4]; at 50.0 µM -1.95% | [5]; [7] 2% | [5]; at 50.0 µM 31.3% | [6]; [7] -8%

COc1ccc(/C=C/Cc2cc3c(cc2O)OCO3)cc1
inactive: [1]; [7] -15% | [1]; [8] 13% | [1]; at 50.0 µM -4.05% | [2]; [7] -2% | [2]; [8] -10% | [2]; at 50.0 µM -9.7% | [3]; [7] 12% | [3]; [8] 5% | [3]; at 50.0 µM 13.1% | [4]; [7] 3% | [4]; [8] -2% | [4]; at 50.0 µM 25.8% | [5]; [7] -2% | [5]; [8] 14% | [5]; at 50.0 µM 17.2% | [6]; [7] -6% | [6]; [8] 1% | [6]; at 50.0 µM 0.85%

COCCn1cc(F)c(=O)[nH]c1=O
inactive: [1]; [7] 15% | [1]; [8] 16% | [1]; at 50.0 µM -8.7% | [2]; [7] 0% | [2]; [8] 2% | [2]; at 50.0 µM -2.25% | [3]; [7] 3% | [3]; [8] 47% | [3]; at 50.0 µM 33.2% | [4]; [7] 6% | [4]; [8] 8% | [4]; at 50.0 µM 46.3% | [5]; [7] 8% | [5]; [8] 5% | [5]; at 50.0 µM -20.6% | [6]; [7] 9% | [6]; [8] 20% | [6]; at 50.0 µM -5.45%
